According to PubChem BioAssay AID1159580 (chemical genetic matrix, 2015):
Where “and” joins values, the source holds several entries; their conditions need not be identical. Equal entries are not always repeated. The campaign covered roughly 5,500 compounds. About 2,000 (36%) were called active. Roughly 18% stayed inconclusive and do not appear here. No stated cut-off is given here; in the data, active means normalized growth mostly below about 0.91 (no sharp cut-off); inconclusive means no clear call, values can overlap the other calls; inactive means mostly above about 0.92. The list shows a part of the results.

Test: chemical genetic growth profiling, strain panel (AID 1159580);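 further: tested at 20 µM; growth read once vehicle control cultures reached saturation at 30 °C; 1 = growth at the plate median or of vehicle wells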
Settings: S. cerevisiae deletion strains, growth OD

Measured: normalized growth

CC1(C)C(=O)C=C[C@@]2(C)C1CC(=O)[C@]1(C)C2CC[C@@]2(C)[C@H](c3ccoc3)OC(=O)[C@H]3O[C@]321 (some centres undefined)
inactive: locus YAL021C, strain ccr4, stronger effect = lower value 1.02 | locus YAL026C, strain drs2, stronger effect = lower value 0.99 | locus YAL030W, strain snc1, stronger effect = lower value 0.981 | locus YBL061C, strain skt5, stronger effect = lower value 0.975 | locus YBR009C, strain hhf1, stronger effect = lower value 1.04 | locus YBR021W, strain FUR4, stronger effect = lower value 0.992 | locus YBR023C, strain chs3, stronger effect = lower value 0.991 | locus YBR171W, strain sec66, stronger effect = lower value 0.98 | locus YBR229C, strain ROT2, stronger effect = lower value 0.999 | locus YBR231C, strain swc5, stronger effect = lower value 1.03 | locus YBR279W, strain paf1, stronger effect = lower value 1.01 | locus YCL016C, strain dcc1, stronger effect = lower value 0.988 | locus YCL029C, strain bik1, stronger effect = lower value 1.02 | locus YCL061C, strain MRC1, stronger effect = lower value 0.988 | locus YCL069W, strain vba3, stronger effect = lower value 0.977 | locus YCR088W, strain abp1, stronger effect = lower value 0.998 | locus YDL005C, strain med2, stronger effect = lower value 0.977 | locus YDL035C, strain GPR1, stronger effect = lower value 0.99 | locus YDL040C, strain nat1, stronger effect = lower value 0.977 | locus YDL074C, strain BRE1, stronger effect = lower value 0.991 | locus YDL101C, strain DUN1, stronger effect = lower value 1.01 | locus YDL134C, strain PPH21, stronger effect = lower value 1.01 | locus YDL185W, strain tfp1, stronger effect = lower value 1.01 | locus YDL192W, strain arf1, stronger effect = lower value 1.01 | locus YDR001C, strain nth1, stronger effect = lower value 0.992 | locus YDR069C, strain doa4, stronger effect = lower value 0.949 | locus YDR101C, strain arx1, stronger effect = lower value 0.991 | locus YDR137W, strain rgp1, stronger effect = lower value 0.989 | locus YDR150W, strain NUM1, stronger effect = lower value 0.995 | locus YDR159W, strain sac3, stronger effect = lower value 1 | locus YDR162C, strain NBP2, stronger effect = lower value 0.962 | locus YDR195W, strain ref2 1.02 | locus YDR297W, strain sur2, stronger effect = lower value 0.994 | locus YDR318W, strain mcm21, stronger effect = lower value 1.01 | locus YDR334W, strain swr1, stronger effect = lower value 0.988 | locus YDR335W, strain msn5, stronger effect = lower value 0.994 | locus YDR388W, stronger effect = lower value 1.02 | locus YDR392W, strain spt3, stronger effect = lower value 0.925 | locus YDR502C, strain sam2, stronger effect = lower value 1.04 | locus YEL003W, strain gim4, stronger effect = lower value 0.975 | locus YEL037C, strain rad23, stronger effect = lower value 0.989 | locus YEL061C, strain CIN8 (second series), stronger effect = lower value 0.996 | locus YEL061C, strain CIN8, stronger effect = lower value 0.986 | locus YER015W, strain faa2, stronger effect = lower value 0.975 | locus YER016W, strain bim1, stronger effect = lower value 0.966 | locus YER110C, stronger effect = lower value 1.02 | locus YER111C, strain swi4, stronger effect = lower value 0.968 | locus YER155C, strain BEM2 (second series), stronger effect = lower value 1.04 | locus YER155C, strain BEM2, stronger effect = lower value 1 | locus YER167W, strain BCK2, stronger effect = lower value 0.986 | locus YFR010W, strain ubp6, stronger effect = lower value 1.02 | locus YGL078C, strain dbp3, stronger effect = lower value 1.02 | locus YGL086W, strain mad1, stronger effect = lower value 1.01 | locus YGL167C, strain pmr1, stronger effect = lower value 0.992 | locus YGL173C, strain kem1, stronger effect = lower value 1.01 | locus YGL227W, strain vid30, stronger effect = lower value 0.994 | locus YGL240W, strain doc1, stronger effect = lower value 1.06 | locus YGL248W, strain PDE1, stronger effect = lower value 1 | locus YGL253W, strain hxk2, stronger effect = lower value 0.981 | locus YGR135W, strain pre9, stronger effect = lower value 1.05 | locus YGR252W, strain gcn5, stronger effect = lower value 1.09 | locus YHR013C, strain ard1, stronger effect = lower value 0.964 | locus YHR027C, strain rpn1, stronger effect = lower value 0.995 | locus YHR030C, strain SLT2, stronger effect = lower value 0.988 and 0.992 | locus YHR079C, strain IRE1 (second series), stronger effect = lower value 1.01 | locus YHR079C, strain IRE1, stronger effect = lower value 0.987 | locus YHR094C, strain hxt1, stronger effect = lower value 1.02 | locus YHR129C, strain ARP1, stronger effect = lower value 0.988 | locus YHR142W, strain chs7, stronger effect = lower value 0.968 | locus YHR200W, strain rpn10, stronger effect = lower value 1.01 | locus YIL066C, strain RNR3, stronger effect = lower value 0.978 | locus YIL073C, strain SPO22, stronger effect = lower value 1.04 | locus YIL125W, strain kgd1, stronger effect = lower value 0.998 | locus YIR030C, strain dcg1, stronger effect = lower value 1.01 | locus YJL092W, strain hpr5, stronger effect = lower value 0.971 | locus YJL095W, strain BCK1 (second series), stronger effect = lower value 0.976 | locus YJL095W, strain BCK1, stronger effect = lower value 1 and 0.983 | locus YJL115W, strain asf1, stronger effect = lower value 0.983 | locus YJL129C, strain trk1, stronger effect = lower value 0.952 | locus YJL134W, strain LCB3, stronger effect = lower value 0.986 | locus YJL154C, strain vps35, stronger effect = lower value 0.978 | locus YJL164C, strain tpk1, stronger effect = lower value 0.985 | locus YJL166W, strain qcr8, stronger effect = lower value 1 | locus YJL168C, strain set2, stronger effect = lower value 1 | locus YJL187C, strain SWE1 (second series), stronger effect = lower value 1.02 | locus YJR066W, strain TOR1, stronger effect = lower value 0.927 | locus YJR075W, strain HOC1, stronger effect = lower value 0.995 | locus YKL009W, strain mrt4, stronger effect = lower value 1 | locus YKL068W, stronger effect = lower value 1 | locus YKL085W, strain MDH1 (second series), stronger effect = lower value 0.992 | locus YKL085W, strain MDH1, stronger effect = lower value 0.992 | locus YKL160W, strain elf1, stronger effect = lower value 0.976 | locus YKL190W, strain CNB1, stronger effect = lower value 0.997 | locus YKR001C, strain vps1, stronger effect = lower value 1.03 | locus YKR026C, strain gcn3, stronger effect = lower value 0.998 | locus YKR091W, strain srl3, stronger effect = lower value 0.974 | locus YLL001W, strain dnm1, stronger effect = lower value 1 | locus YLL026W, stronger effect = lower value 0.997 | locus YLL041C, strain sdh2, stronger effect = lower value 0.982 | locus YLR027C, strain aat2, stronger effect = lower value 1 | locus YLR039C, strain RIC1, stronger effect = lower value 0.886 | locus YLR058C, strain SHM2, stronger effect = lower value 0.996 | locus YLR102C, strain apc9, stronger effect = lower value 1.01 | locus YLR113W, strain HOG1, stronger effect = lower value 1.01 | locus YLR221C, strain rsa3, stronger effect = lower value 1.04 | locus YLR258W, strain gsy2, stronger effect = lower value 0.976 | locus YLR262C, strain YPT6 (second series), stronger effect = lower value 0.972 | locus YLR262C, strain YPT6, stronger effect = lower value 0.897 | locus YLR268W, strain sec22, stronger effect = lower value 0.982 | locus YLR320W, strain mms22, stronger effect = lower value 1.02 | locus YLR330W, strain CHS5, stronger effect = lower value 0.994 | locus YLR342W, strain FKS1 (second series), stronger effect = lower value 0.982 | locus YLR342W, strain FKS1, stronger effect = lower value 0.98 | locus YLR357W, strain rsc2, stronger effect = lower value 0.941 | locus YLR370C, strain arc18, stronger effect = lower value 0.99 | locus YLR371W, strain rom2, stronger effect = lower value 0.998 | locus YLR384C, strain iki3, stronger effect = lower value 0.987 | locus YLR418C, strain cdc73, stronger effect = lower value 1.04 | locus YML016C, strain PPZ1, stronger effect = lower value 0.984 | locus YML032C, strain rad52, stronger effect = lower value 1.02 | locus YML120C, strain ndi1, stronger effect = lower value 0.988 | locus YML124C, strain tub3, stronger effect = lower value 1.01 | locus YMR058W, strain fet3, stronger effect = lower value 1 | locus YMR078C, strain ctf18, stronger effect = lower value 1.01 | locus YMR125W, strain sto1, stronger effect = lower value 0.973 | locus YMR129W, stronger effect = lower value 0.971 | locus YMR205C, strain PFK2, stronger effect = lower value 1.04 | locus YMR223W, strain ubp8, stronger effect = lower value 1.01 | locus YMR231W, strain pep5, stronger effect = lower value 0.982 | locus YMR307W, strain GAS1, stronger effect = lower value 0.868 | locus YNL067W, strain RPL9B, stronger effect = lower value 1.01 | locus YNL071W, strain lat1, stronger effect = lower value 1 | locus YNL128W, strain TEP1, stronger effect = lower value 0.978 | locus YNL183C, strain NPR1, stronger effect = lower value 0.931 | locus YNL209W, strain ssb2, stronger effect = lower value 0.989 | locus YNL233W, strain BNI4, stronger effect = lower value 0.987 | locus YNL248C, strain rpa49, stronger effect = lower value 0.93 | locus YNL250W, strain rad50, stronger effect = lower value 1.03 | locus YNL271C, strain bni1, stronger effect = lower value 1 | locus YNL298W, strain CLA4, stronger effect = lower value 1.03 | locus YNL307C, strain MCK1, stronger effect = lower value 1 | locus YNL322C, strain KRE1 (second series), stronger effect = lower value 0.958 | locus YNR049C, strain mso1, stronger effect = lower value 0.952 | locus YNR052C, strain pop2, stronger effect = lower value 1.03 | locus YOL006C, strain TOP1, stronger effect = lower value 0.987 | locus YOL012C, strain htz1 1.38 | locus YOL147C, strain pex11, stronger effect = lower value 1.01 | locus YOR001W, strain rrp6, stronger effect = lower value 1 | locus YOR061W, strain CKA2, stronger effect = lower value 0.991 | locus YOR069W, strain VPS5, stronger effect = lower value 0.995 | locus YOR070C, strain gyp1, stronger effect = lower value 0.995 | locus YOR080W, strain dia2, stronger effect = lower value 0.986 | locus YOR083W, strain WHI5, stronger effect = lower value 0.907 | locus YOR106W, strain vam3, stronger effect = lower value 0.955 | locus YOR136W, strain idh2, stronger effect = lower value 1.01 | locus YOR144C, strain elg1, stronger effect = lower value 1.01 | locus YOR184W, strain ser1, stronger effect = lower value 0.974 | locus YOR231W, strain MKK1, stronger effect = lower value 0.983 | locus YOR265W, strain rbl2, stronger effect = lower value 0.984 | locus YOR270C, strain vph1, stronger effect = lower value 0.993 | locus YOR290C, strain snf2, stronger effect = lower value 0.976 | locus YOR316C, strain cot1, stronger effect = lower value 1.01 | locus YPL051W, strain arl3, stronger effect = lower value 1 | locus YPL055C, strain LGE1, stronger effect = lower value 1 | locus YPL078C, strain atp4, stronger effect = lower value 0.976 | locus YPL106C, strain sse1, stronger effect = lower value 0.986 | locus YPL240C, strain hsp82, stronger effect = lower value 0.996 | locus YPL241C, strain CIN2, stronger effect = lower value 0.987 | locus YPL256C, strain CLN2, stronger effect = lower value 0.987 | locus YPR119W, strain clb2, stronger effect = lower value 1.01 | locus YPR141C, strain kar3, stronger effect = lower value 1 | locus YPR163C, strain tif3, stronger effect = lower value 1.01 | locus YPR167C, strain met16, stronger effect = lower value 1.01 | strain wtn01, stronger effect = lower value 1
